Compounds with a hit are over-represented: about 4.6% of the library has one in this group of screens.
Lassa entry inh: qHTS for Inhibitors of binding or entry into cells for Lassa Virus; Lassa virus pseudotype entry inhibition, cell reporter; Potency, µM (top dose mostly 37.9 µM), for inactives: top-dose activity change, negative = inhibition, hits mostly inhibitors; actives 1.2% (n = 300,000); calls by dose curve; tested in HEK293 cells; further: nearly all actives have a fitted effect of over 50% in size
Vaccinia Venus: qHTS for Stage-Specific Inhibitors of Vaccinia Orthopoxvirus: Venus Reporter Primary qHTS | actives 0.46% (n = 330,000) | Potency, µM (doses to about 36.5 µM), for the others: top-dose activity change, negative = inhibition, hits mostly inhibitors | AID 720580, 2013 | Vaccinia virus Venus reporter expression, fluorescence; calls by dose curve; tested in A549 cells; further: nearly all actives have a fitted effect of over 30% in size
VACV mCherry inh: qHTS for Stage-Specific Inhibitors of Vaccinia Orthopoxvirus: mCherry Reporter Primary qHTS | actives 0.63% (n = 310,000) | AID 720579, 2013 | Vaccinia virus mCherry reporter infection, fluorescence | Potency, µM (top dose mostly 36.5 µM), inactives show at the highest dose activity change, negative = inhibition, most hits filed as inhibitors; calls by dose curve; tested in A549 cells; further: nearly all actives have a fitted effect of over 35% in size
HCV inhibitor: qHTS Assay for Inhibitors of Hepatitis C Virus (HCV); Huh7.5.1 HCVcc-Cre infection, luciferase reporter, 44 h; Potency, µM (highest dose often 41.8 µM), for inactives: at the top dose activity change, negative = inhibition, most hits filed as inhibitors; actives 3.4% (n = 340,000); AID 651820, 2012; active means well fitted inhibition curve with a large enough effect; inconclusive means small, poorly fitted or top-dose-only effect, or another doubt; inactive means no such curve, though single readings can be large or run the other way
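Cells (1,000/well) were plated 4 h before compound, then infected with HCVcc-Cre virus (~0.5 moi). After 44 h further culture, infection was read as luciferase luminescence following a 15 min substrate incubation at room temperature.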
MARV entry inh: qHTS for inhibitors of binding or entry into cells for Marburg Virus | Marburg virus pseudotyped entry inhibition, cell reporter | Potency, µM (highest dose often 37.8 µM), for inactives: at the top dose activity change, negative = inhibition, most hits filed as inhibitors | AID 540276, 2011 | actives 1.8% (n = 300,000); calls by dose curve; tested in HEK293 cells
Numbers without * were called inactive; i = inactive; ? = inconclusive; nt = no result shown; [ ] = remark or other dose. On the % scale 0 is the no-effect control and ±100 the full control effect; potency means the concentration at half of the fitted maximal effect.

SMILES	Lassa entry inh	Vaccinia Venus	VACV mCherry inh	HCV inhibitor	MARV entry inh
COCc1c(C(=O)N2CCC(c3ccccc3)CC2)cnn1-c1nccc(-c2cc(C)sc2C)n1	nt	?	14µM*	nt	nt
COc1ccc(/C=N\N=C(N)N)cc1	?	-13%	-21%	?	?
Nc1ccc2c(c1)C(=O)c1cc(N)c(Cl)cc1-2	-8%[46.1 µM]	-27%	?	25µM*	?
NCCNc1ccc(C(=O)N2c3ccccc3Sc3ccccc32)cc1[N+](=O)[O-]	?	-23%	-5%	11µM*	?
COc1ccc(OC)c(-c2csc(NC(=O)Cc3ccccc3OC)n2)c1	7.9µM*	?	-23%	?	?
Cn1c(=O)c2sccc2n(Cc2cccc(Br)c2)c1=O	-4%[46.1 µM]	-19%	-10%	11µM*	?
Cc1c2cnn(-c3ccccc3)c(=O)c2c(C)n1CC(=O)Nc1ccccc1Br	3%[46.1 µM]	-6%	-9%	nt	-15%[46.1 µM]
Cc1nc2ccc(S(=O)(=O)NC(CC(C)C)C(=O)N3CCN(c4ccc(F)cc4)CC3)cc2s1 (stereo unspecified)	-25%[46.1 µM]	-9%	-12%	nt	-15%[46.1 µM]
COC1=C[C@H](C(=O)NCc2ccc(Br)cc2)C(C)C(c2ccccc2)CC1=O (stereo partly specified)	nt	nt	nt	nt	15%[14.2 µM]
CCOc1ccc(N(C(C)C(=O)Nc2ccc(OC)cc2)S(C)(=O)=O)cc1 (stereo unspecified)	?	-15%	-14%	6%	6%
Cc1ccc2[nH]c3c(N4CCN(Cc5ccc6c(c5)OCO6)CC4)ncnc3c2c1	nt	nt	nt	nt	1%
COCCCn1c(=O)c2sccc2n(Cc2cccc(C)c2)c1=O	nt	nt	nt	10%	nt
CCOc1ccc(-c2n[nH]c(C)c2Oc2ccccc2OC)c(O)c1	?	-23%	i	?	?
O=C(Nc1ccc(Nc2ccccc2)cc1)c1ccc(F)cc1	nt	-19%	-17%	10µM*	nt
COc1cc(C2CC(=O)N(Cc3ccc(F)cc3)c3ccccc3S2)cc(OC)c1OC (stereo unspecified)	nt	-23%	-27%	nt	?
Fc1ccc2[nH]c3c(N4CCN(C5CCCCC5)CC4)ncnc3c2c1	nt	nt	nt	nt	1%
CCOc1ccc(C(=O)NCc2nnnn2-c2ccc(C)c(C)c2)cc1OCC	-1%[46.1 µM]	-17%	-16%	nt	nt
O=C(N/N=C/c1ccc([N+](=O)[O-])s1)c1ccccc1Br	?	11µM*	?	11µM*	?
Cc1nnc(C)n1/N=C/c1ccccc1	5%	0%	6%	-9%	0%
CCCN(CC(=O)Nc1ccccc1C)C(=O)c1ccc(S(=O)(=O)N2CCCCCC2)cc1	2%	-15%	0%	-19%	?
Cc1ccc(S(=O)(=O)c2nnn3c2nc(N2CCN(c4cccc(C)c4C)CC2)c2ccccc23)cc1C	8%[46.1 µM]	-14%	i	nt	nt
CCOC(=O)c1ccccc1NC(=O)c1nn(C)c2c1COc1ccccc1-2	-9%[46.1 µM]	-17%	-14%	nt	?
COc1cccc(/C=N/NC(=O)c2ccncc2)c1OC(=O)c1ccc(Br)cc1	?	-29%	4.5µM*	?	?
O=c1c(Cl)cc(Cl)nn1-c1ccccc1	?	-10%	-5%	?	16µM*
CC(/C=C/c1ccccc1)=N\NC(N)=S	-18%	?	4µM*	16µM*	?
SMILES	Lassa entry inh	Vaccinia Venus	VACV mCherry inh	HCV inhibitor	MARV entry inh
CCC(C)NS(=O)(=O)c1ccc(NC(=O)C(Sc2ccccc2)c2ccccc2)cc1 (stereo unspecified)	13µM*	?	?	?	?
c1ccc(CN2CCN(c3ncnc4c3[nH]c3ccccc34)CC2)cc1	?	?	7.1µM*	11µM*	?
COc1ccccc1NS(=O)(=O)c1cc(NC(=O)c2ccc(Cl)nc2)ccc1Cl	?	?	-14%	7.1µM*	8.9µM*
O=C(O)c1ccc(C(=O)Nc2ccc(F)cc2)cc1	nt	1%	-5%	9%	nt
CC1OC(O[C@H]2C[C@@H](O)[C@]3(CO)[C@H]4[C@H](O)C[C@]5(C)[C@@H](C6=CC(=O)OC6)CC[C@]5(O)[C@@H]4CC[C@]3(O)C2)C(O)C(O)C1O (stereo partly specified)	nt	0.0035µM*	?	nt	nt
Cc1ccc(NC(=O)c2ccc(=O)[nH]n2)cc1S(=O)(=O)Nc1ccccc1Cl	nt	nt	nt	1%	nt
c1ccc(CN2CCN(c3nc4ccccc4c4ccccc34)CC2)cc1	-19%	-9%	nt	?	-21%
Cc1cc(C)c2nc(SC(C)C#N)cc(C)c2c1 (stereo unspecified)	-12%	-12%	nt	10µM*	-18%
COc1ccc(NC(=O)c2ccccc2)cc1NS(=O)(=O)c1ccc(F)cc1	-3%	-5%	-17%	4%	-7%
COC(=O)C1=C(c2ccc(F)cc2OCc2ccccc2)C[C@@H]2CC[C@H]1N2C(=O)NCc1ccc(F)cc1	nt	-26%	-32%	?	nt
CCOC(=O)[C@]12Cc3cc(N(C)C)ccc3[C@H]1N(Cc1ccccc1)C(=O)c1ccccc12	nt	-27%	-27%	11µM*	nt
Cc1ccc(Cl)cc1N(C)C(=O)c1sc2nc3n(c(=O)c2c1C)CCCC3	-1%[46.1 µM]	-19%	-15%	nt	nt
COc1ccc(-c2n[nH]c(C(F)(F)F)c2-c2cc3ccccc3o2)c(O)c1	?	?	?	11µM*	?
O=C(Nc1ccc(Nc2ccccc2)cc1)c1c(F)c(F)c(F)c(F)c1F	-10%	?	?	?	-1%
OCCN1CCN(c2nc(NCc3ccco3)c3ccccc3n2)CC1	-16%	-15%	nt	?	-27%
FC(F)(F)c1cccc(Nc2cc(-c3ccccc3)nc3ncnn23)c1	nt	nt	nt	9%	nt
O=C(Nc1ccc(S(=O)(=O)N2CCN(Cc3ccccc3)CC2)cc1)c1cnccn1	?	nt	nt	6.3µM*	?
CC1Cc2ccccc2N1c1ncnc2c1nnn2Cc1ccccc1 (stereo unspecified)	-27%	nt	nt	11µM*	?
O=C(NCCc1c[nH]c2ccccc12)c1cc2sccc2n1Cc1ccccc1	?	nt	nt	5µM*	-12%
COC(=O)C1=C(c2ccc(F)cc2OCc2ccccc2)C[C@@H]2CC[C@H]1N2C(=O)NCc1ccc(C)cc1	nt	?	-3%	?	nt
CC1=[N+](C)c2c(ccc3cccnc23)C1(C)C	5.6µM*	25%	215%	?	?
O=C(Nc1ncc(Cc2ccccc2)s1)C1CCCO1 (stereo unspecified)	15µM*	2%	-18%	5%	?
CC(/C=C/c1ccccc1)=N\NC(=S)NC(C)C	?	-22%	-16%	?	?
Cc1cccc(Oc2ccccc2NC(=O)CSCC(=O)Nc2cc(C)on2)c1	?	-4%	-27%	?	3.5µM*
Nc1ccc(/C=C/c2nc3ccccc3s2)cc1	nt	28%	-10%	nt	nt
COc1ccc(/C(C)=N/NC(=O)c2cccc(S(=O)(=O)N3CCCC3)c2)c(O)c1	?	?	5.6µM*	3.2µM*	?
Cc1ccc(NC(=S)NC(=O)c2ccc(F)cc2)cc1S(=O)(=O)Nc1ccccc1Cl	?	?	?	?	1.1µM*

Screens (PubChem BioAssay)
